For five compounds, growth inhibition results are on record in PubChem BioAssay (NCI).

The panel holds about 79,000 compounds, 15% with a hit somewhere; the sample as a whole holds those more often. Active and inactive are the calls of the source. Cut-off read from the data, not from the text of the source: active = growth inhibition above about 70%; inactive = the rest.

Assay [1] is described as follows: NCI Yeast Anticancer Drug Screen. Data for the rad50 strain (AID 155).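 Note: 0% = growth of vehicle-only cultures of the same strain.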 The note with it: S. cerevisiae rad50 strain growth inhibition, stronger effect = higher value. Summed up: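 Relative growth inhibition (compound vs vehicle) was measured in yeast with a defined repair-gene alteration.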
The nature of assay [2]: NCI Yeast Anticancer Drug Screen. Data for the mec2-1 strain (AID 157). As to conditions: S. cerevisiae mec2-1 strain, stronger effect = higher value. Put shortly: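 Growth inhibition is read against vehicle-treated controls after compound exposure of the mec2-1 yeast strain, which is defective in DNA damage repair or cell cycle control.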
The nature of assay [3]: NCI Yeast Anticancer Drug Screen. Data for the sgs1 mgt1 strain (AID 161).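 Note: 0% = growth of cultures given vehicle only.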 As to conditions: S. cerevisiae sgs1 mgt1 strain, stronger effect = higher value. Summed up:
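Percent growth inhibition was derived by comparing compound-exposed mutant yeast with vehicle-exposed cultures. The strain carries alterations in DNA damage repair.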

Assay [4] can be described thus: NCI Yeast Anticancer Drug Screen. Data for the cln2 rad14 strain (AID 165).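 Note: 0% = growth equal to vehicle treated cultures.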 As to conditions: S. cerevisiae cln2 rad14 strain, stronger effect = higher value. Put shortly: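 Growth inhibition, relative to vehicle-treated controls, is the read-out. The test organism is a yeast strain with defined genetic alterations, cln2 rad14.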
A short description of assay [5]: NCI Yeast Anticancer Drug Screen. Data for the bub3 strain (AID 167). The note with it: S. cerevisiae bub3 mutant strain, stronger effect = higher value. Put shortly:
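Screening used yeast with an engineered genetic alteration affecting cell cycle control. Compound-exposed cultures were compared with vehicle cultures, and reduced growth was taken as inhibition.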

Assay [6] in a line: NCI Yeast Anticancer Drug Screen. Data for the mlh1 rad18 strain (AID 175). The note with it: S. cerevisiae mlh1 rad18 strain growth inhibition, stronger effect = higher value. Put shortly: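 Cells of a genetically altered yeast strain, deficient in DNA damage repair, were treated with compound. Their growth was then compared with that of vehicle-treated cultures to give inhibition.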

Where [7] appears, read: at 5.0 µM (retest, dose inferred, filed as 0.5).
Setting [8] is: at 50.0 µM (retest, dose inferred, filed as 5.0).

Take `CN(C)CC1CCc2ccc3ccccc3c2C1=O` (stereo not given): the growth inhibition in assay [1] (setting [7]) is 9% (inactive); in assay [1] (setting [8]), 34% (inactive); in assay [1] (at 50.0 µM), 25.9% (inactive); in assay [2] (setting [7]), -13% (inactive); in assay [2] (setting [8]) it was 27% (inactive); in assay [2] (at 50.0 µM), 31.6% (inactive). The growth inhibition in assay [3] (setting [7]) was 16% (inactive); in assay [3] (setting [8]) it was 48% (inactive); in assay [3] (at 50.0 µM), 56.4% (inactive); in assay [4] (setting [7]) it was 6% (inactive); in assay [4] (setting [8]), 29% (inactive); in assay [4] (at 50.0 µM), 7.95% (inactive). In addition, the growth inhibition in assay [5] (setting [7]) is 10% (inactive); in assay [5] (setting [8]), 63% (inactive); in assay [5] (at 50.0 µM) it was 48.8% (inactive); in assay [6] (setting [7]) it was 29% (inactive); in assay [6] (setting [8]), 65% (inactive); in assay [6] (at 50.0 µM), 15.4% (inactive).
As for `CC(C)(C)CC(C)(C)c1ccc(Oc2ccc([N+](=O)[O-])cc2S(=O)(=O)O)cc1`, the growth inhibition in assay [1] (setting [7]) is -2% (inactive); in assay [1] (setting [8]), 21% (inactive); in assay [1] (at 50.0 µM), 14.8% (inactive); in assay [2] (setting [7]) it was -6% (inactive); in assay [2] (setting [8]), -1% (inactive); in assay [2] (at 50.0 µM), 0.05% (inactive). Besides, the growth inhibition in assay [3] (setting [7]) was -1% (inactive); in assay [3] (setting [8]) it was 32% (inactive); in assay [3] (at 50.0 µM), 64.5% (inactive); in assay [4] (setting [7]) it was 4% (inactive); in assay [4] (setting [8]), -4% (inactive); in assay [4] (at 50.0 µM), -23.4% (inactive). Besides, the growth inhibition was -2% (inactive) in assay [5] (setting [7]); -13% (inactive) in assay [5] (setting [8]); 5.45% (inactive) in assay [5] (at 50.0 µM); 5% (inactive) in assay [6] (setting [7]); 26% (inactive) in assay [6] (setting [8]); 24.7% (inactive) in assay [6] (at 50.0 µM).
Turning to `CC(=O)c1cc(I)c(O)c2ncccc12`, the growth inhibition in assay [1] (setting [7]) was 96% (active); in assay [1] (setting [8]), 99% (active); in assay [1] (at 50.0 µM), 90.3% (active); in assay [2] (setting [7]), 93% (active); in assay [2] (setting [8]) it was 99% (active); in assay [2] (at 50.0 µM), 92.5% (active). For the same compound, the growth inhibition in assay [3] (setting [7]) was 29% (inactive); in assay [3] (setting [8]) it was 98% (active); in assay [3] (at 50.0 µM), 93% (active); in assay [4] (setting [7]), 69% (inactive); in assay [4] (setting [8]), 96% (active); in assay [4] (at 50.0 µM), 88.8% (active). In addition, the growth inhibition is 28% (inactive) in assay [5] (setting [7]); 95% (active) in assay [5] (setting [8]); 89.5% (active) in assay [5] (at 50.0 µM); 100% (active) in assay [6] (setting [7]); 100% (active) in assay [6] (setting [8]); 87.9% (active) in assay [6] (at 50.0 µM).
As for `O=[N+]([O-])c1ccccc1OS(=O)(=O)c1ccccc1`, the growth inhibition in assay [1] (setting [7]) was 0% (inactive); in assay [1] (setting [8]) it was -2% (inactive); in assay [1] (at 50.0 µM), -2.5% (inactive); in assay [2] (setting [7]), -12% (inactive); in assay [2] (setting [8]) it was -8% (inactive); in assay [2] (at 50.0 µM) it was -1.1% (inactive). The growth inhibition in assay [3] (setting [7]) is 4% (inactive); in assay [3] (setting [8]) it was 20% (inactive); in assay [3] (at 50.0 µM), -0.45% (inactive); in assay [4] (setting [7]), -25% (inactive); in assay [4] (setting [8]), 36% (inactive); in assay [4] (at 50.0 µM) it was 6.4% (inactive). Moreover, the growth inhibition is -4% (inactive) in assay [5] (setting [7]); 6% (inactive) in assay [5] (setting [8]); 14.3% (inactive) in assay [5] (at 50.0 µM); -6% (inactive) in assay [6] (setting [7]); 3% (inactive) in assay [6] (setting [8]); 0.65% (inactive) in assay [6] (at 50.0 µM).
Turning to `O=c1c(-c2ccccc2)c(-c2ccccc2)c1=O`, the growth inhibition was -98% (inactive) in assay [1] (setting [7]); 84% (active) in assay [1] (setting [8]); 97.7% (active) in assay [1] (at 50.0 µM); -37% (inactive) in assay [2] (setting [7]); 89% (active) in assay [2] (setting [8]); 96.2% (active) in assay [2] (at 50.0 µM). Further, the growth inhibition in assay [3] (setting [7]) is -36% (inactive); in assay [3] (setting [8]), 77% (active); in assay [3] (at 50.0 µM) it was 63.1% (inactive); in assay [4] (setting [7]), -49% (inactive); in assay [4] (setting [8]), 76% (active); in assay [4] (at 50.0 µM), 95.3% (active). Further, the growth inhibition in assay [5] (setting [7]) was -38% (inactive); in assay [5] (setting [8]), 84% (active); in assay [5] (at 50.0 µM), 96.8% (active); in assay [6] (setting [7]), -85% (inactive); in assay [6] (setting [8]), 69% (inactive); in assay [6] (at 50.0 µM), 85.5% (active).
